The panel holds about 83,000 compounds, 20% with a hit somewhere; the sample as a whole holds those more often.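 Treatment: one concentration, 48 hours, 96-well format. Scoring: percent growth, with anything below 10 considered active.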 Active and inactive are the calls of the source.
Tests used:
Assay in all cases: NCI-60 one-dose screen, 48 h (100 = growth as untreated, 0 = no growth, -100 = all killed)
Details in all cases: 10 µM
NCI-H23 lung = tested on: NCI-H23 lung
NCI-H226 lung = tested on: NCI-H226 lung
NCI-H322M lung = tested on: NCI-H322M lung
HOP-62 NSCLC = tested on: HOP-62 NSCLC
NCI-H460 lung = tested on: NCI-H460 lung
HOP-92 NSCLC = tested on: HOP-92 NSCLC
NCI-H522 lung = tested on: NCI-H522 lung
A549/ATCC NSCLC = tested on: A549/ATCC NSCLC
786-0 renal = tested on: 786-0 renal
COLO 205 colon = tested on: COLO 205 colon
DU-145 prostate = tested on: DU-145 prostate
K-562 leukemia = tested on: K-562 leukemia
MALME-3M melanoma = tested on: MALME-3M melanoma
MDA-MB-231 breast = tested on: MDA-MB-231 breast
SF-268 CNS = tested on: SF-268 CNS
SF-295 CNS = tested on: SF-295 CNS
SF-539 CNS = tested on: SF-539 CNS
UACC-257 melanoma = tested on: UACC-257 melanoma
M14 melanoma = tested on: M14 melanoma

Measured: growth

COc1ccc(-c2ccc(SCC(=O)Nc3ccc(C#N)cc3)nn2)cc1
inactive: NCI-H23 lung 79.7% | NCI-H226 lung 66.9% | NCI-H322M lung 88.4% | HOP-62 NSCLC 64.8% | NCI-H460 lung 96.4% | HOP-92 NSCLC 86.9% | NCI-H522 lung 87.3% | A549/ATCC NSCLC 96.3% | 786-0 renal 86.4% | COLO 205 colon 127% | DU-145 prostate 105% | K-562 leukemia 90% | MALME-3M melanoma 78.6% | MDA-MB-231 breast 85.4% | SF-268 CNS 99.1% | SF-295 CNS 81.3% | SF-539 CNS 71% | UACC-257 melanoma 98.9% | M14 melanoma 93%

Oc1ccc(/C=C2\CCCc3cc4ccc(O)cc4[o+]c32)c(O)c1
inactive: NCI-H23 lung 30% | NCI-H226 lung 77.6% | NCI-H322M lung 63.3% | HOP-62 NSCLC 44.7% | NCI-H460 lung 19.8% | HOP-92 NSCLC 40.9% | A549/ATCC NSCLC 83% | 786-0 renal 24.4% | COLO 205 colon 50.6% | K-562 leukemia 41.5% | MALME-3M melanoma 45.1% | SF-268 CNS 69.6% | SF-295 CNS 90.1% | UACC-257 melanoma 69% | M14 melanoma 43.2%
active: NCI-H522 lung 4.53% | DU-145 prostate 8.58% | MDA-MB-231 breast -27.4% | SF-539 CNS -15%

COc1ccc(CN2[C@H](C(=O)NCc3ccc(C(=O)NO)cc3)Cc3c([nH]c4ccccc34)[C@H]2C2CC2)cc1
inactive: NCI-H23 lung 52.3% | NCI-H226 lung 55.8% | NCI-H322M lung 59.4% | HOP-62 NSCLC 63.1% | NCI-H460 lung 33.6% | HOP-92 NSCLC 40.1% | NCI-H522 lung 22.2% | A549/ATCC NSCLC 61.3% | 786-0 renal 61.7% | COLO 205 colon 47.3% | DU-145 prostate 57% | K-562 leukemia 26.2% | MALME-3M melanoma 30.4% | MDA-MB-231 breast 54.5% | SF-268 CNS 64.9% | SF-295 CNS 45.5% | SF-539 CNS 41.6% | UACC-257 melanoma 43.4% | M14 melanoma 49.6%

Nc1cc(-c2cccc(C(=O)NCc3ccc4c(c3)OCO4)c2)ccn1
inactive: NCI-H23 lung 88% | NCI-H226 lung 87.3% | NCI-H322M lung 111% | HOP-62 NSCLC 93.6% | NCI-H460 lung 111% | HOP-92 NSCLC 89.4% | NCI-H522 lung 84.4% | A549/ATCC NSCLC 99.2% | 786-0 renal 96.7% | COLO 205 colon 131% | DU-145 prostate 101% | K-562 leukemia 74.4% | MALME-3M melanoma 99.3% | MDA-MB-231 breast 102% | SF-268 CNS 91.5% | SF-295 CNS 90.7% | SF-539 CNS 93% | UACC-257 melanoma 106% | M14 melanoma 108%

Cc1ccc(-c2nc(Nc3ccc(C)c(S(N)(=O)=O)c3)c3ccccc3n2)cc1
active: K-562 leukemia 5.02% | SF-539 CNS -31.3%
inactive: NCI-H23 lung 79% | NCI-H226 lung 84.1% | NCI-H322M lung 79.7% | HOP-62 NSCLC 96.3% | NCI-H460 lung 11.9% | HOP-92 NSCLC 104% | NCI-H522 lung 112% | A549/ATCC NSCLC 43.4% | 786-0 renal 33.7% | COLO 205 colon 90.5% | DU-145 prostate 35% | MALME-3M melanoma 92.4% | MDA-MB-231 breast 96.5% | SF-268 CNS 96.1% | SF-295 CNS 85.2% | UACC-257 melanoma 104% | M14 melanoma 63.2%

C=CCn1c(SCC(=O)Nc2ccc(C(=O)/C=C/c3ccccc3)cc2)nnc1-c1c[nH]c2ccccc12
inactive: NCI-H23 lung 68.3% | NCI-H226 lung 35.4% | NCI-H322M lung 79.5% | HOP-62 NSCLC 74.1% | NCI-H460 lung 78.6% | HOP-92 NSCLC 70.4% | NCI-H522 lung 60.6% | A549/ATCC NSCLC 63.5% | 786-0 renal 79.1% | COLO 205 colon 59.7% | DU-145 prostate 65.8% | K-562 leukemia 14.6% | MALME-3M melanoma 92.4% | MDA-MB-231 breast 69.3% | SF-268 CNS 53.3% | SF-295 CNS 35% | UACC-257 melanoma 80.3% | M14 melanoma 35.3%
active: SF-539 CNS -7.36%

O/N=C(\CSc1nnc(-c2c[nH]c3ccccc23)n1-c1ccccc1)c1ccc(Cl)cc1
inactive: NCI-H23 lung 47.3% | NCI-H226 lung 14.3% | NCI-H460 lung 10.5% | NCI-H522 lung 12.4% | A549/ATCC NSCLC 21.5% | 786-0 renal 34.1% | COLO 205 colon 10.2% | MALME-3M melanoma 11.1% | SF-295 CNS 14.1% | SF-539 CNS 29.5% | UACC-257 melanoma 44.3%
active: NCI-H322M lung -49.3% | HOP-62 NSCLC -64.1% | HOP-92 NSCLC -8.42% | DU-145 prostate -30.9% | K-562 leukemia 6.93% | MDA-MB-231 breast -54.5% | SF-268 CNS -49% | M14 melanoma -47.3%

O=C(Cc1ccc2c(c1)CN(C1CCC(=O)NC1=O)C2=O)NCCc1ccccc1 (configuration not stated)
active: HOP-62 NSCLC 0.419% | HOP-92 NSCLC -14.1% | 786-0 renal 6.47% | COLO 205 colon 0.214% | MALME-3M melanoma -59.7% | MDA-MB-231 breast -32.2% | M14 melanoma 7.92%
inactive: NCI-H23 lung 72.8% | NCI-H226 lung 11.4% | NCI-H322M lung 22.5% | NCI-H460 lung 110% | NCI-H522 lung 35.4% | A549/ATCC NSCLC 20.3% | DU-145 prostate 66.8% | K-562 leukemia 20.2% | SF-268 CNS 31.3% | SF-295 CNS 17% | SF-539 CNS 29.1% | UACC-257 melanoma 92.2%

Source: PubChem BioAssay (NCI)
